Assay results published in PMC4336329 (PLoS ONE, 2015).
Hit rate of the full screen: of about 310,000 compounds, about 14,000 (4.5%) showed an effect of 50% or more. Effects have a minus sign here. This is one part of a sample in which strong results are shown more often than they occur.

biological target: human ether-à-go-go-related gene (hERG) potassium channel (human, UniProt Q12809); experiment: primary screen, population patch clamp on CHO cells stably expressing hERG; higher = less effect of the substance
Sequence (Q12809 whole entry, looked up): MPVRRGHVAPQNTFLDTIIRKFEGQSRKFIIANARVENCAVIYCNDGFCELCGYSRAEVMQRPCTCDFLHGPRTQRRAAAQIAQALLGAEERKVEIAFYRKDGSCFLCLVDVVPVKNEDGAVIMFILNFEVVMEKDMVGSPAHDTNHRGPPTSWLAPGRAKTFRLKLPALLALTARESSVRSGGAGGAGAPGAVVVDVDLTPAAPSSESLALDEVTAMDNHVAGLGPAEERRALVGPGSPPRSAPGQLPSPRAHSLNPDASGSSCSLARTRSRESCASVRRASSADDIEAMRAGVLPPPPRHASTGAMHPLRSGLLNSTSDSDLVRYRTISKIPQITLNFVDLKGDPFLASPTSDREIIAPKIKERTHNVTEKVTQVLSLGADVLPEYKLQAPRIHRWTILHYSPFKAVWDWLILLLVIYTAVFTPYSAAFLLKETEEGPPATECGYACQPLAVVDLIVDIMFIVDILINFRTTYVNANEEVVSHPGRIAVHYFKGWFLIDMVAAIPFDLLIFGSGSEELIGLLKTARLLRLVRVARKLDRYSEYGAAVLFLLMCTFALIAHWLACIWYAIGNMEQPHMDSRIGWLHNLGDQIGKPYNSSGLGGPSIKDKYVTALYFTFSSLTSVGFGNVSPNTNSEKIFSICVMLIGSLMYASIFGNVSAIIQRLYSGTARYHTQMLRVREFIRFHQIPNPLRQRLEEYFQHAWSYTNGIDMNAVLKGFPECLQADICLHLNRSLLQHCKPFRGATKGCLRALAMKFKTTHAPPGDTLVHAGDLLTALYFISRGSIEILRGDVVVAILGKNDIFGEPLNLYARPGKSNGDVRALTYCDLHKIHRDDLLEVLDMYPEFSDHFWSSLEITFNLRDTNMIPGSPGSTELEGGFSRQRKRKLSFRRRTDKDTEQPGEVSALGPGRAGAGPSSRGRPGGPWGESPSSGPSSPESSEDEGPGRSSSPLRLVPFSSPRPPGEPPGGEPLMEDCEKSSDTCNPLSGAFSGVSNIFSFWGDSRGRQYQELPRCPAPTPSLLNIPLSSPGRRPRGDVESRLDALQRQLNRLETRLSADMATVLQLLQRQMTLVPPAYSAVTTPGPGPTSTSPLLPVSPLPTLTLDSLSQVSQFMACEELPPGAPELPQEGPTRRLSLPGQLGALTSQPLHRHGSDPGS
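Also: peak tail current of the secondary pulse compared with the same well before compound.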

SMILES | hERG current change (%, negative = inhibition) at 10uM
CC(=O)NC(CC(=O)Nc1nccs1)c1ccccc1.O=C(O)C(=O)O (stereo not drawn) | 1.49%
CN1CCN(c2ccccc2NC(=O)Cc2cn(C)c3ccccc23)CC1 | -59.5%
COc1ccccc1CN1CCc2c([nH]c3ccccc23)C1 | -23%
Cc1cc([N+](=O)[O-])nn1CC(=O)Nc1ccccn1 | 5.51%
Cc1ccccc1N(C)C(=O)C1CCCN(c2ncnc3c2nc2n3CCCCC2)C1 (stereo not drawn) | -7.96%
CCOC(=O)c1sc2ncnc(N3CCN(C)CC3)c2c1C | -24.3%
O=C(Nc1ccon1)C12CC3CC(C1)CC(n1cnc([N+](=O)[O-])n1)(C3)C2 | -50.5%
COc1ccccc1N1CCN(C2CCCN(Cc3ccc(Cl)cc3)C2)CC1 (stereo not drawn) | -41.1%
CCN(CC)CCCNC(=O)Cn1cnc2sc(C)c(S(=O)(=O)N3CCC(C)CC3)c2c1=O | 11.1%
CC(=O)OCCNC(=O)c1cc2ccccc2oc1=O | 9.06%
CCC(C(=O)NCc1ccco1)n1nc(C)c2c(C)n(-c3ccccc3)nc2c1=O (stereo not drawn) | -8.91%
CCCc1c(O)nc(SCCN(CC)CC)n(C(=O)c2ccccc2)c1=O.Cl | -58%
CCc1cc(=O)oc2cc(C)cc(OC(C)C(=O)NCc3cccnc3)c12 (stereo not drawn) | -32.9%
CCc1cc2c(CN3CCN(CC)CC3)cc(=O)oc2cc1O | -8.81%
COc1ccc(-c2cc(C(=O)Nc3ccccc3F)on2)cc1 | 23.3%
O=C(COc1ccccc1)NC1CCCCCCC1 | -4.51%
COC(=O)c1sccc1NC(=O)CC1NCCNC1=O (stereo not drawn) | 0.0435%
COc1ccc(OC)c(S(=O)(=O)Nc2cccc(-c3ccc4nncn4n3)c2)c1 | 18.7%
CCOCCCN(C)C1CCN(C(=O)c2oc3ccccc3c2NC(=O)Cc2cccc([N+](=O)[O-])c2)CC1 | -75.3%
CCOC(=O)COc1c(OC)cc(Cl)cc1C1Nc2ccccc2C(=O)N1c1cccc(C)c1 (stereo not drawn) | -8.45%
COc1ccc(C(=O)OCc2cc(=O)n3c(C)csc3n2)cc1F | -2.77%

SMILES | hERG current change (%, negative = inhibition) at 10uM
N#Cc1ccc(CN2CCN(CC(=O)Nc3ccccc3C(=O)NC3CC3)CC2)cc1 | -77.9%
O=C(CCN1C(=O)c2ccccc2C1=O)NCc1ccccc1 | 10.2%
CCc1c(C)nc2c(C)cccc2c1SCCC#N | 17.7%
CCOC(=O)c1c(C)n(-c2ccccc2)c2ccc(O)c(CN(C)C)c12.Cl | -30.7%
COc1c(F)c(F)c(C(=O)Nc2ccc(N3CCN(Cc4ccccc4)CC3)cc2)c(F)c1F | -14.6%
Fc1cccc(Cl)c1Cn1nnc(-c2ccc3c(c2)OCO3)n1 | -1.37%
COc1ccccc1N1CCN(C(=O)CCCN2C(=O)c3cccc4cccc(c34)C2=O)CC1.Cl | -70.9%
CC(NC(=O)CN1c2cccc3cccc(c23)S1(=O)=O)c1ccc(S(N)(=O)=O)cc1 (stereo not drawn) | -25.1%
NC(=O)C[n+]1cccc(C(N)=O)c1.[Cl-] | 12.8%
Cc1nn(C)c(C)c1NS(=O)(=O)c1ccccc1Cl | 4.16%
O=C(NC(=S)NN1CCCCC1c1cccnc1)c1ccc(Cl)cc1Cl (stereo not drawn) | -6.98%
Cc1ccc(NC(=O)c2ccc([N+](=O)[O-])cc2)cc1S(=O)(=O)N(C)C | -39.6%
O=C1c2ccc(Oc3ccc([N+](=O)[O-])cc3)cc2C(=O)N1CCCO | -60.8%
COc1ccccc1N1CCN(C2CCCN(Cc3cc(F)cc(F)c3)C2)CC1 (stereo not drawn) | -6.62%
Cc1ccc(-c2noc(-c3ccccc3C(=O)N3CCN(C)CC3)n2)cc1 | -51.2%
O=C(COC(=O)c1ccc[nH]c1=O)NC1CCCCCC1 | 46.2%
COc1ccc(C)cc1NC(=O)CN1CCN(CC(=O)Nc2ccccc2F)CC1 | -48.7%
Cl.O=C(NC1CCN(Cc2ccccc2)CC1)c1ccccc1OCc1ccccc1 | -69.3%
COc1ccc(OC)c(S(=O)(=O)N2CCCC(C(=O)N3CCOCC3)C2)c1 (stereo not drawn) | 20.5%
Cc1ccc(/C=N/c2sc3c(c2C(N)=O)CCCC3)o1 | 23.3%
CCOC(=O)c1cc2c(=O)n3ccccc3nc2n(Cc2ccco2)c1=NC(=O)c1ccc(OC)cc1OC | -54.2%

SMILES | hERG current change (%, negative = inhibition) at 10uM
O=C(NC1CCSc2ccccc21)c1cccc([N+](=O)[O-])c1 (stereo not drawn) | -21.1%
OCCC1CN(Cc2ccon2)CCN1Cc1ccccc1 (stereo not drawn) | 9.42%
COCCCn1c(=N)c(C(N)=S)cc2c(=O)n3cccc(C)c3nc21 | -84.3%
O=C(CCC(=O)N1CCN(c2ccc(O)cc2)CC1)c1cccs1 | -3.11%
Cc1cccc(NC(=O)c2cc(-c3ccco3)nc3ccccc23)n1 | 4.05%
Cc1cccc(NC(=O)COc2cccc3c2CCN(Cc2ccccc2)C3=O)c1C | -5.8%
c1cnc2c(SCc3ccc(-c4nnco4)cc3)cccc2c1 | 1.45%
COc1ccc(OC)c(C2N(c3cc(C)on3)C(=O)C3CCCN32)c1 (stereo not drawn) | 10.8%
CN1CCN(S(=O)(=O)c2cccc(C(=O)N(C)Cc3cccs3)c2)CC1 | -7.83%
O=c1[nH]c(/C=C\c2cccs2)nc(O)c1[N+](=O)[O-] | -4.76%
COc1cc(OC)c2c(-c3ccccc3)cc(=O)oc2c1C(CCN1CCCC(C)C1)c1ccc2c(c1)OCO2 (stereo not drawn) | -48.8%
Cc1ccc(C)c(NC(=O)c2cc(S(=O)(=O)N3CCCCC3)ccc2N2CCOCC2)c1 | -62.7%
COc1ccc2[nH]c(=O)c(CN(c3ccc(C)c(C)c3)S(C)(=O)=O)cc2c1 | 12.9%
COCCN(Cc1cc2cc(C)ccc2[nH]c1=O)S(=O)(=O)c1ccc(Cl)cc1 | 16.4%
Cc1ccc(S(=O)(=O)N(C)CC(=O)O/N=C(\N)c2ccc([N+](=O)[O-])cc2)cc1 | -45.9%
Cc1noc(NC(=O)c2ccccc2C(F)(F)F)c1C#N | -46%
COC(=O)c1cn(NC(=O)c2ccc([N+](=O)[O-])cc2Cl)c(=O)c2ccccc12 | -5.68%
O=C(CCn1c(=O)oc2ccc(Cl)cc21)N1CCN(c2ccccc2)CC1 | -33.8%
O=C(Nc1cc(-c2nc3ccccc3s2)ccc1Cl)c1ccc2c(c1)OCO2 | 7.51%
CC(C)n1cc(CN2CCCC(C(=O)Nc3cccc(-c4cc5ccccc5[nH]4)c3)C2)cn1 (stereo not drawn) | -46.3%
CCC1CCCCN1CCCNC(=O)c1ccc2c(c1)c(C)c(C)n2C (stereo not drawn) | -35%

SMILES | hERG current change (%, negative = inhibition) at 10uM
CCN(CC(=O)NCc1ccc(F)cc1)C(=O)c1cccnc1SC | -62.9%
Cn1cc(CN2CCCC(C(=O)c3cc(F)ccc3F)C2)c2ccccc21 (stereo not drawn) | -31.1%
CCOC(=O)c1ccc(NC(=O)c2cn(CCC#N)nc2-c2ccc3c(c2)OCCO3)cc1 | -4.59%
CCC(C(=O)NCCC1=CCCCC1)n1nc(C)c2c(C)n(-c3ccccc3)nc2c1=O (stereo not drawn) | -48.6%
CCc1nc(NCc2ccccc2)c(C#N)c2c1CCCC2 | 23.3%
COc1ccc(-c2nc(Cn3c(SCc4cccc(F)c4)nc4ccncc43)c(C)o2)cc1OC | -62.4%
COc1ccc2oc(=O)cc(CN3CCOCC3)c2c1 | 18.3%
CC1CCCN(CCOc2cccc(Oc3ccccc3)c2)C1.O=C(O)C(=O)O (stereo not drawn) | -64.7%
Cc1cc(NCCCN2CCOCC2)n2nc(C)c(-c3ccc(F)cc3)c2n1 | -31.1%
COc1ccc(CCNC(=O)c2coc3ccccc3c2=O)cc1OC | -4.09%
COc1cccc(NC(=O)CSc2nnc(-c3ccoc3C)n2CC2CCCO2)c1 (stereo not drawn) | -1.09%
CCC(C)C(NC(=O)OCc1ccccc1)C(=O)NCC(c1ccccc1)N(C)C (stereo not drawn) | -7.1%
S=C(Nc1cccc(Cl)c1)N(CCCN1CCCC1)Cc1cccn1Cc1ccc(Cl)cc1 | -22.7%
COc1ccc(S(=O)(=O)N2CCCC(C(=O)O)C2)cc1Cl (stereo not drawn) | 6.43%
O=C(CN(Cc1ccco1)C(=O)Cn1nnc(-c2cccs2)n1)NCC1CCCO1 (stereo not drawn) | 6.63%
Cc1ccccc1CNC(=O)C1CCN(c2nnc(N3CCCC3=O)s2)CC1 | 19.3%
COc1ccc(-c2cc(-c3ccccc3)no2)cc1 | 9.77%
CCCCn1c(O)c(C(CC)=NCCCn2ccnc2)c(=O)[nH]c1=O | -43.3%
O=C(C1=C[C@H](c2csc3ccccc23)C[C@H](OCc2ccc(CO)cc2)O1)N1CCN(Cc2ccc3c(c2)OCO3)CC1 | 12.4%
COc1ccc(S(=O)(=O)N(CC(=O)NCc2cccnc2)c2ccc(F)cc2)cc1OC | 4.62%
COC(=O)c1ccc2c(=O)n(-c3ccccc3)c(SCN3C(=O)c4ccccc4C3=O)nc2c1 | 11%
